Experimental data taken from PubChem BioAssay (NCI).
About 83,000 compounds went through this panel and 20% of them were active in at least one assay; those are over-represented in the sample as a whole.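 Single-concentration screen, 48 h exposure, 96-well plates. Endpoint: percent growth. Below 10 = active.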 Unmarked numbers belong to inactive results. Active and inactive are the calls of the source.

Tests used:
Experiment in all cases: NCI-60 one-dose screen, 48 h (100 = growth as untreated, 0 = no growth, -100 = all killed)
Conditions in all cases: 10 µM unless noted
DU-145 prostate = system: DU-145 prostate
K-562 leukemia = system: K-562 leukemia
MALME-3M melanoma = system: MALME-3M melanoma
MDA-MB-231 breast = system: MDA-MB-231 breast
RXF 393 renal = system: RXF 393 renal
SF-268 CNS = system: SF-268 CNS
SF-295 CNS = system: SF-295 CNS
SF-539 CNS = system: SF-539 CNS
UACC-257 melanoma = system: UACC-257 melanoma
M14 melanoma = system: M14 melanoma
HCT-15 colon = system: HCT-15 colon
HT29 colon = system: HT29 colon
SNB-75 CNS = system: SNB-75 CNS
SNB-19 CNS = system: SNB-19 CNS
U251 CNS = system: U251 CNS
PC-3 prostate = system: PC-3 prostate
SK-MEL-5 melanoma = system: SK-MEL-5 melanoma
UACC-62 melanoma = system: UACC-62 melanoma
LOX IMVI melanoma = system: LOX IMVI melanoma
SK-MEL-28 melanoma = system: SK-MEL-28 melanoma

| SMILES | growth (DU-145 prostate) | growth (K-562 leukemia) | growth (MALME-3M melanoma) | growth (MDA-MB-231 breast) | growth (RXF 393 renal) | growth (SF-268 CNS) | growth (SF-295 CNS) | growth (SF-539 CNS) | growth (UACC-257 melanoma) | growth (M14 melanoma) | growth (HCT-15 colon) | growth (HT29 colon) | growth (SNB-75 CNS) | growth (SNB-19 CNS) | growth (U251 CNS) | growth (PC-3 prostate) | growth (SK-MEL-5 melanoma) | growth (UACC-62 melanoma) | growth (LOX IMVI melanoma) | growth (SK-MEL-28 melanoma) |
| --- | --- | --- | --- | --- | --- | --- | --- | --- | --- | --- | --- | --- | --- | --- | --- | --- | --- | --- | --- | --- |
| N#Cc1c(-c2ccccc2)cc(-c2ccc(Nc3nc(Nc4ccc(F)cc4)nc(Nc4ccc(F)cc4)n3)cc2)nc1N | 106% | 88.8% | 80.6% | 73.2% | 53.6% | 96.1% | 65% | 94.5% | 104% | 108% | 100% | 94.1% | 87.1% | 91.7% | 92% | 75.8% | 92% | 98.6% | 95.5% | 90.1% |
| Cc1cc(NCc2cc(Nc3ccnc4cc(Cl)ccc34)ccc2F)nc(N2CCCC2)n1 | 10.8% | -46.2% (active) | -65.6% (active) | -49.1% (active) | -65.5% (active) | -2.08% (active) | -84.4% (active) | -68.5% (active) | -17.8% (active) | -71.3% (active) | -60.7% (active) | -40.2% (active) | -87.3% (active) | 28.9% | -64.7% (active) | 17.5% | -94.2% (active) | -62.6% (active) | -92.8% (active) | -69.4% (active) |
| COC1=CC(=O)C[C@@H](C)[C@]12Oc1c(Cl)c(OC)cc(OC)c1C2=O | 105% | 32.9% | 85.2% | 84.1% | 86.8% | 93.5% | 96.8% | 104% | 84.5% | 66.3% | 76.9% | 104% | 67.8% | 95.7% | 92.1% | 87.5% | 84.3% | 73.3% | 80.8% | 85.7% |
| CCN(CC)CCn1nc2c3c(cccc3c1=O)-c1ccccc1-2 | 20.9% | 13.8% | -9.04% (active) | 37.7% | 24.2% | 45.9% | 7.02% (active) | 30.7% | 2.85% (active) | 28.4% | 17.1% | 15.6% | 50.9% | 26% | 6.95% (active) | 26.6% | -20% (active) | 5.94% (active) | -3.44% (active) | 37.1% |
| S=C(c1ccc2c(c1)OCO2)N1CCN(c2ccccc2Cl)CC1 | 105% | 108% | 72% | 98.7% | 109% | 94% | 118% | 102% | 96.2% | 99.3% | 96.2% | 93.6% | 100% | 99.4% | 95.2% | 84.7% | 89.6% | 89.5% | 111% | 103% |
| COc1ccc(-c2c(N)n[nH]c2-c2ccc(Cl)cc2O)cc1OC | 101% | 75.5% | 105% | 106% | 98.2% | 102% | 99.2% | 100% | 93% | 93.2% | 88.5% | 111% | 91.3% | 97.7% | 95.6% | 86.3% | 93.7% | 76.3% | 89.5% | 106% |
| O=C(NC(Cc1nnc2n(Cc3ccccc3)c(=O)c3c4c(sc3n12)CCCC4)c1ccc(Cl)cc1)c1ccccc1 (stereo not given) | 96.7% | 91.9% | 75.4% | 83.2% | 34.3% | 102% | 71.7% | 80.2% | 105% | 68% | 68.3% | 89.1% | 73.7% | 88.5% | 91.8% | 97.8% | 81.9% | 63.1% | 79.4% | 103% |
| COC(=O)/C=C1\S/C(=N\NS(=O)(=O)c2ccc(C)cc2)N(c2ccccc2)C1=O | 105% | 84.5% | 110% | 109% | 111% | 98% | 105% | 100% | 99.5% | 107% | 98.7% | 117% | 83.8% | 97% | 102% | 96.4% | 100% | 95.2% | 98.7% | 104% |
| COc1ccc(-c2cc(-c3cc(OC)ccc3OC)nc(SCC(=O)c3ccccc3)c2C#N)cc1 | 106% | 105% | 88.9% | 94.4% | 97.2% | 99% | 104% | 94.8% | 101% | 98.1% | 109% | 95% | 68% | 107% | 90.4% | 88.3% | 98.8% | 78.4% | 92.1% | 103% |
| COc1cc(C2CC(c3ccc(Nc4ccnc5cc(Cl)ccc45)cc3)=NN2C=O)cc(OC)c1OC (stereo not given) | 66.4% | 26% | 25.2% | 85.8% | 83.6% | 90.1% | 75.2% | 73.2% | 60.1% | 75.1% | 48.8% | -37.3% (active) | 75.7% | 82% | 44.6% | 80.6% | 37.3% | 46.3% | 0.138% (active) | 22.4% |
| COc1ccc(-c2nc(SCCC(C)C)nc(N/N=C\c3cccc([N+](=O)[O-])c3)c2C#N)cc1 | 34.1% | 56.8% | 50% | 23.4% | 28% | 25.1% | 32.1% | 27.5% | 81% | 61.3% | 38.7% | 30.3% | -14% (active) | 45.1% | 8.23% (active) | 40.5% | 71.1% | 67.5% | 18.8% | 67.5% |
| CCN(CC)c1nc(SCC(=O)Nc2nc3ccc(C)cc3s2)nc(-c2ccccc2)c1C#N | 101% | 86.5% | 103% | 78% | 97.3% | 88.5% | 92.9% | 89.2% | 96.5% | 101% | 83.8% | 79.6% | 85.6% | 89.5% | 87.6% | 67% | 90.2% | 67.9% | 98% | 103% |
| N#Cc1c(N)nc(NCCO)nc1-c1ccc(F)cc1 | 113% | 91.4% | 108% | 104% | 93.5% | 103% | 99.1% | 98.6% | 90.6% | 105% | 99.9% | 95.9% | 79.2% | 104% | 90.2% | 92.9% | 95% | 95% | 90.8% | 112% |
| Cc1ccc(-c2cc(-c3cccnc3)[nH]c(=O)c2C#N)cc1 | 110% | 108% | 112% | 109% | 105% | 99.3% | 102% | 99.9% | 108% | 112% | 103% | 107% | 85.2% | 97% | 101% | 110% | 105% | 96.9% | 96.9% | 109% |
| CCc1c2c(nc3ccc(OC(=O)OCc4ccc(B5OC(C)(C)C(C)(C)O5)cc4)cc13)-c1cc3c(c(=O)n1C2)COC(=O)[C@]3(O)CC | 4.84% (active) | 13.1% | -43.9% (active) | 17.4% | -64.7% (active) | -7.41% (active) | 0.0181% (active) | -62.9% (active) | -60% (active) | 4.15% (active) | 9.28% (active) | 24.8% | -21.5% (active) | 1.62% (active) | -57.2% (active) | 14.9% | -84.2% (active) | -80.8% (active) | -67.8% (active) | -0.304% (active) |
